# Source: PubChem
# Only some compounds are listed: those with a hit (about 6.6% of all), similar ones and a draw of the others.
# MK inhibit = blocks S. pneumoniae mevalonate kinase. actives 0.48% (n = 65,000). AID 555. inhibition, % at 10 µM. purified MK, PK/LDH-coupled NADH absorbance 340 nm;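 active = ranked among the strongest by inhibition in the single 10 µM screen, a fixed top-ranked set picked for dose follow-up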
# Autofluor 339 = intrinsic fluorescence of library compounds, ex339/em460 – biochemical, MLSMR library, data from DPM-DC assay, artefact control, profiling panel; compound autofluorescence, ex339/em460 nm, NADH buffer; active compounds read high; 1 = no-compound wells, NADH background; fluorescence fold increase at 10 µM; actives 5.5% (n = 65,000); AID 709;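 active = at 10 µM, mean starting fluorescence two-fold or more over control wells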;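 note: signal is the first read of a kinetic run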
# DPM-DC inhibit = S. pneumoniae DPM-DC inhibition | purified DPM-DC, PK/LDH coupled NADH fluorescence | calls only at 10 µM | actives 0.49% (n = 65,000) | AID 556;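 active = the 320 compounds with the highest percent inhibition in the single-dose primary screen, excluding strongly autofluorescent ones, cut at about 32% in these data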;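 note: kinetic rate of NADH fluorescence loss reporting ADP formed by the decarboxylase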
# Spn PMK inh = S. pneumoniae PMK inhibition; purified PMK, PK/LDH-coupled NADH absorbance 340 nm; inhibition, % at 10 µM; actives 0.49% (n = 65,000);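 active = top-ranked compounds by inhibition in the single 10 µM screen, taking a fixed number of the strongest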;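 note: 0% = full reaction with DMSO carrier and 100% = background rate without enzyme reaction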
# NADH enzymes = inhibitors of enzymes used to reach an NAD/NADH endpoint; coupled PK/LDH NADH assays, four targets; IC50, µM (top dose mostly 10 µM), without a hit: top-dose inhibition; actives 0.02% (n = 65,000);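 active = single-dose screening hits from any of four coupled enzyme assays that gave an IC50 when retested across doses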;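 note: the DPM-DC format reads NADH fluorescence rather than 340 nm absorbance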
# Numbers without * were called inactive; i = inactive; . = no result given; + = active, no number; [ ] = another dose, or the depositor's remark.
SMILES,MK inhibit,Autofluor 339,DPM-DC inhibit,Spn PMK inh,NADH enzymes
O=C(O)CCCNCc1ccccc1F,5,1.1,i,11,5%
Cc1oc2c(CN(C)C)c(O)ccc2c(=O)c1-c1ccc2ccccc2n1,4,1.1,i,0,1%
Cc1cccc(C)c1OCCCCc1c(C)n[nH]c1C,12,1.1,i,0,4%
Cc1ccc(-c2cc(C(=O)Nc3cccnc3)c3ccccc3n2)o1,15,2.2*,.,0,8%
O=C(Nc1ccc2nn(-c3ccccc3)nc2c1)c1ccc(Br)o1,6,1.8,+,18,9%
CS(=O)(=O)N1CCCC(C(=O)NCCc2ccccc2)C1 (stereo unspecified),7,1.1,i,1,3%
CCCn1c(=N)c(C(=O)NCc2ccc3c(c2)OCO3)cc2c(=O)n3cccc(C)c3nc21,8,2.1*,i,10,10%
O=C1c2ccccc2C(=O)N1CCc1nc2ccccc2c(=O)n1Cc1ccco1,9,1.1,i,11,7%
Nc1c(S(=O)(=O)c2cccs2)c2nc3ccccc3nc2n1/N=C/c1cccc(O)c1,4,4*,.,0,2%
CCOC(=O)N1CCC(NC(=O)CCc2c(C)nc3c(c(C)nn3C(C)(C)C)c2C)CC1,11,1.1,i,18,7%
CCN(CC)CC(=O)Nc1ccc(-c2nc3cc(NC(=O)CN(CC)CC)ccc3o2)cc1,5,3*,.,12,4%
COc1ccc2c(CC(=O)Nc3ccc(OC)c(NS(=O)(=O)c4ccc(F)cc4)c3)coc2c1,0,1.1,i,14,5%
Nc1nc(N)c2nc(-c3ccccc3)c(N)nc2n1,6,2.5*,.,8,3%
COc1ccccc1CN(Cc1cc2cc(C)ccc2[nH]c1=O)Cc1nnnn1CC1CCCO1 (stereo unspecified),4,1.2,i,8,7%
CCOCCCNC(=O)CC1Oc2ccc(C)cc2NC1=O (stereo unspecified),8,1.1,i,0,3%
COc1ccccc1/C=C/CN1CC(C)OC(C)C1 (stereo unspecified),48*,1.1,i,0,16%
COc1ccc(C(C)=O)cc1COC(=O)c1cccc(N(C)C)c1,2,2.1*,i,11,7%
COC(=O)c1ccc2[nH]c(C)cc(=O)c2c1,6,2.3*,.,8,7%
COc1ccc(OCCNC(=O)c2ccccc2OCC(=O)N2CCCCC2)cc1,14,1.1,i,5,6%
Cc1cccn2c(N)c(-c3ccccc3)nc12,0,2.1*,.,12,6%
CCn1c(SCC(=O)Nc2ccc(NC(C)=O)cc2)nnc1C1CC1,7,1.1,i,19,10%
COCCN1CC(O)=C(c2nc3ccccc3c(=O)[nH]2)C1=N,8,3.7*,.,0,4%
O=c1[nH]cnc2nn(-c3ccccc3)nc12,0,1.9,i,0,3%
CCOC(=O)c1ccc2[nH]c3c(c2c1)CN(C)CC3,4,1.1,i,4,2%
Cc1nc2ccc(C(C(F)(F)F)(C(F)(F)F)C(F)(F)F)cc2[nH]1,6,1.1,i,10,7%
SMILES,MK inhibit,Autofluor 339,DPM-DC inhibit,Spn PMK inh,NADH enzymes
CN(C)c1oc(COc2ccc(F)cc2)nc1C#N,10,1.1,i,4,5%
CCC(=O)Nc1c(C(=O)Nc2cccc(OC)c2)oc2ccccc12,5,1.3,i,9,5%
CC1(C)Cc2c(sc3nn[nH]c(=O)c23)CO1,11,1.1,i,10,7%
CCOC(=O)c1cc2c(=O)n3cccc(C)c3nc2n(CCc2ccccc2)c1=N,4,2.3*,+[fluoresces],5,3%
Cc1ccc(S(=O)(=O)NCCN=C(CN2CCCC2)NS(=O)(=O)c2ccc(C)cc2)cc1,2,0.99,i,18,8%
COc1ccc2[nH]c(=O)c(CN(C)C(=O)COc3ccccc3)cc2c1,11,3.4*,.,18,15%
O=C(Nc1ccccn1)c1cccc(S(=O)(=O)N2CCOCC2)c1,10,0.95,i,6,7%
COc1ccc2[nH]cc(C(=O)CN3CCC(C)CC3)c2c1,8,1.1,i,0,3%
Cc1[nH]nc2c1-c1nc3ccccc3nc1C(C)(C)C2,9,3.9*,.,10,10%
C=CCn1cnc2c(c1=O)c1nc3ccccc3nc1n2Cc1ccccc1,7,3*,i,15,15%
C=C(C)Cn1c(COc2ccccc2)nnc1SCC(=O)O,20,1.4,+,16,23%
C=CCNc1nc(N2CCOCC2)c(C#N)c2c1CN(C)CC2,11,1.3,i,4,9%
COc1ccc(-n2c(O)c(/C=N/n3cnnc3)c3ccccc3c2=O)cc1,5,2.1*,.,0,3%
COc1ccc2cc(C#N)c(NC(C)C)nc2c1,9,2.6*,.,8,3%
CCCCCCNC(=O)c1c(N)n(/N=C/c2ccco2)c2nc3ccccc3nc12,11,3*,.,10,5%
CCOCCCn1c(C)nc2c(c1=O)c1nc3ccccc3nc1n2CCC1=CCCCC1,6,3*,i,10,11%
O=c1c(O)c(-c2ccc3c(c2)OCO3)oc2ccccc12,1,3*,i,13,14%
Cn1cc(C(=O)NCCN2CCN(c3ccccc3F)CC2)c2c3ccccc3n(C)c2c1=O,2,3.5*,i,8,11%
CCN(CC)CCCNc1oc(-c2cccc(Cl)c2)nc1C#N,15,3*,.,16,5%
Cc1cc(NC(=O)c2ccc3c(c2)C(=O)N(C2CCCCC2)C3=O)no1,1,1.1,i,0,4%
COc1ccc(C2C(C#N)=C(C)NC3=C2C(=O)CC(C)(C)C3)c(OC)c1 (stereo unspecified),3,1.9,.,10,4%
CCOC(=O)c1[nH]c(C(=O)O)c(CCN(CC)CC)c1C,1,1,i,19,10%
CN(C)CCCNc1oc(-c2ccc(Cl)cc2)nc1C#N,7,4.8*,.,6,7%
O=C(Nc1ccc2nsnc2c1)c1ccc2c(c1)OCO2,7,1.3,i,6,7%
CCCCNC(=O)c1cc2c(-c3ccc(Cl)cc3)nn(C)c2s1,3,1.5,i,0,1%
SMILES,MK inhibit,Autofluor 339,DPM-DC inhibit,Spn PMK inh,NADH enzymes
COc1cc(NC(=O)c2ccco2)c(OC)cc1NC(=O)CCC(=O)Nc1cc(C)ccc1C,7,2.7*,+,8,37%
O=C(NCc1ccc2c(c1)OCO2)c1ccc(CN2CCOCC2)cc1,12,1.1,i,9,8%
CCOC(=O)N1CCC(NC(=O)c2ccc(CS(=O)(=O)c3ccccc3C)o2)CC1,3,0.97,i,10,6%
CCc1nnc(NC(=O)CSc2nnc(COc3ccccc3)n2Cc2ccccc2)s1,10,1.8,+,12,20%
Cc1ccc(S(=O)(=O)c2c(N)n(NC(=O)C3CC3)c3nc4ccccc4nc23)cc1,12,3.8*,.,15,14%
Cc1csc(NC(=O)C2CCC(C)(C(=O)O)C2(C)C)n1 (stereo unspecified),5,1.1,i,29*,11%
